Inconclusive results are not listed. The source made the active and inactive calls. Rule for the calls, unless noted: active = hit-call score of the fitted dose curve at least 0.9, where 1 is the maximum; inactive = score below 0.9.
How the values were obtained:
[1] = ATG_CMV_CIS: Attagene CIS-FACTORIAL HepG2 Assay for human CMV (Internal Marker) (AID 2282928); conditions: HepG2 CMV promoter reporter, transcription factor profiling; actives raise or lower the signal;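 note: endpoint acts as a background internal control marker rather than a target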
Summary of the method: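 HepG2 cells transiently transfected with multiple cis-regulated reporter units; 24 h compound exposure. Reporter mRNA quantified by RT-PCR, 6-FAM primer-extension labeling, HpaI digestion and capillary electrophoresis; bidirectional fitting against DMSO baseline.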

[2] = ATG_DR4_LXR_CIS: Attagene CIS-FACTORIAL HepG2 Assay for human Liver X Receptor (LXR), DR4 submotif (AID 2282929); conditions: HepG2 Attagene DR4 cis-reporter, mRNA transcription; actives raise or lower the signal
Summary of the method: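 After transient transfection with multiplexed cis-promoter reporter units, HepG2 cells received test chemicals for 24 h. Reporter mRNA induction, detected by fluorescence after RT-PCR and capillary electrophoresis, was scored relative to DMSO.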

[3] = ATG_M_19_CIS: Attagene CIS-FACTORIAL HepG2 Assay for M19 Transcription Factor (Internal Marker) (AID 2282939); conditions: HepG2 Attagene CIS-FACTORIAL M19 internal marker reporter; actives raise or lower the signal
Summary of the method: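 HepG2 cells transiently transfected with cis-regulated multiple reporter transcription units were dosed for 24 h; reporter mRNA was quantified by RT-PCR, 6-FAM primer-extension labelling, HpaI digestion and capillary electrophoresis, with bidirectional fitting against DMSO baseline.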

[4] = molecular target: Hepatocyte nuclear factor 3-beta (Homo sapiens) (UniProt Q9Y261); experiment: ATG_FoxA2_CIS: Attagene CIS-FACTORIAL HepG2 Assay for human Forkhead box A2 (FOXA2) (AID 2282942); conditions: HepG2 cis-reporter transcription factor activity, 24 h; actives raise or lower the signal
Sequence of Hepatocyte nuclear factor 3-beta (Homo sapiens) (Q9Y261 whole entry, looked up, the tested form may be a part): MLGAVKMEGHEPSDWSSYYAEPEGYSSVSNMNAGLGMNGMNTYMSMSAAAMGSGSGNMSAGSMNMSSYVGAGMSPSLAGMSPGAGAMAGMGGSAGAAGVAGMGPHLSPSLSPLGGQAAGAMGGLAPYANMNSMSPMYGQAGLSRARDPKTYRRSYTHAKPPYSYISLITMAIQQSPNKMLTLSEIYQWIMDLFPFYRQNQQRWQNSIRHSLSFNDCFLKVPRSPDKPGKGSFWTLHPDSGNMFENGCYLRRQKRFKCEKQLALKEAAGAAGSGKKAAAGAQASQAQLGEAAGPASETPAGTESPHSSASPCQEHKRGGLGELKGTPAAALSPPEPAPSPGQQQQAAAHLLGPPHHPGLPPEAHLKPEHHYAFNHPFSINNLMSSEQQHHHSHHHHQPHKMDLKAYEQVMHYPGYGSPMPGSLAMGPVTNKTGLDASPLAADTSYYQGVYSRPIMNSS
Summary of the method: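 Fluorescence signal of reporter cDNA fragments, separated by capillary electrophoresis, reflects endogenous transcription factor activity in transfected HepG2 after 24 h. Both increases and decreases fitted against DMSO.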

[5] = ATG_ISRE_CIS: Attagene CIS-FACTORIAL HepG2 Assay for human Interferon Regulatory Factor 1 (IRF1) binding to an Interferon-Stimulated Response Element (ISRE) (AID 2282948); conditions: HepG2 ISRE cis-reporter (Attagene), mRNA transcription readout; actives raise or lower the signal
Summary of the method: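 HepG2 cells transiently transfected with multiplexed cis-promoter reporter units; after 24 h compound exposure, reporter mRNA quantified by RT-PCR, FAM labelling, HpaI digestion and capillary electrophoresis. Bidirectional fit versus DMSO baseline.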

[6] = molecular target: Hypoxia-inducible factor 1-alpha (Homo sapiens) (UniProt Q16665); experiment: ATG_HIF1a_CIS: Attagene CIS-FACTORIAL HepG2 Assay for human Hypoxia Inducible Factor 1 (HIF1A) (AID 2282951); conditions: HepG2 Attagene cis-factorial HIF1a reporter transcription; actives raise or lower the signal
Sequence of Hypoxia-inducible factor 1-alpha (Homo sapiens) (Q16665 whole entry, looked up): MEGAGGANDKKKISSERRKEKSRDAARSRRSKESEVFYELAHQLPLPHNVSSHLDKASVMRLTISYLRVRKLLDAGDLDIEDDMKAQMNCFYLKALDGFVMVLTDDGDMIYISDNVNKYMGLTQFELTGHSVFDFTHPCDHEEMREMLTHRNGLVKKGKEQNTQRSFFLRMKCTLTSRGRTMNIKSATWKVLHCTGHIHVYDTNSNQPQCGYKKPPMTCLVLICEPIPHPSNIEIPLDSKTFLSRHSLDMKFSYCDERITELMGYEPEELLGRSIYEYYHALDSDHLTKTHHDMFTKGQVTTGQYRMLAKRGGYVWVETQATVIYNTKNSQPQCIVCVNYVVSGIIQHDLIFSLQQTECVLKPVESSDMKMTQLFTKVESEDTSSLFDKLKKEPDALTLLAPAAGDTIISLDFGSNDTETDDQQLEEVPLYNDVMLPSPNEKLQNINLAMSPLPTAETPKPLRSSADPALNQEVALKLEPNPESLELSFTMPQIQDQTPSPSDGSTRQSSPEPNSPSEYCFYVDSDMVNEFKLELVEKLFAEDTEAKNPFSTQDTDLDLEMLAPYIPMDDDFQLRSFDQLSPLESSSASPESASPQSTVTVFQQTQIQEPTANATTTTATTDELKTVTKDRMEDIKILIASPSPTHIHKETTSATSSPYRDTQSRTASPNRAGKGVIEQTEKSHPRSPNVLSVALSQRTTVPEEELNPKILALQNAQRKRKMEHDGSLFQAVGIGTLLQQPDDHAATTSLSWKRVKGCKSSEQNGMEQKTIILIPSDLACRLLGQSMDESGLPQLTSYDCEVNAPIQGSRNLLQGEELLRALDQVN
Summary of the method: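 Endogenous-TF cis reporter readout, human HepG2 cells, 24 h incubation; mRNA detected via RT-PCR and capillary electrophoresis fluorescence; DMSO-normalised bidirectional fitting.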

[7] = molecular target: Hepatocyte nuclear factor 6 (Homo sapiens) (UniProt Q9UBC0); experiment: ATG_HNF6_CIS: Attagene CIS-FACTORIAL HepG2 Assay for human Hepatocyte Nuclear Factor 6 (HNF6) (AID 2282952); conditions: HepG2 Attagene cis-factorial HNF6 reporter transcription; actives raise or lower the signal
Sequence of Hepatocyte nuclear factor 6 (Homo sapiens) (Q9UBC0 whole entry, looked up): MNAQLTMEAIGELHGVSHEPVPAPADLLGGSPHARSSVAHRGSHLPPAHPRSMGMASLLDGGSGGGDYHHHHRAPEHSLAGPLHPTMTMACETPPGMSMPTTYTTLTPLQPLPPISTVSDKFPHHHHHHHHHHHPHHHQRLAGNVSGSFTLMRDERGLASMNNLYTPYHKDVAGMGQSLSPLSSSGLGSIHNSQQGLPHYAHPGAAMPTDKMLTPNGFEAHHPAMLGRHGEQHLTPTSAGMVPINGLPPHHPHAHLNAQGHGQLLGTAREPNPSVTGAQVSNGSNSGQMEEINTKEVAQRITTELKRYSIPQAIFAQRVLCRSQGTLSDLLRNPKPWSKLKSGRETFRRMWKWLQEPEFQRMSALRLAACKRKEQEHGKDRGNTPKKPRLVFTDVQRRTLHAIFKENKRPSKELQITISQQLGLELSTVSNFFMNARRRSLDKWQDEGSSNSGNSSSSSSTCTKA
Summary of the method: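 Multiplexed mRNA reporter assay in transfected HepG2; 24 h dosing; RT-PCR plus capillary electrophoresis fluorescence; DMSO-referenced bidirectional curve fitting.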

[8] = molecular target: Heat shock factor protein 1 (Homo sapiens) (UniProt Q00613); experiment: ATG_HSE_CIS: Attagene CIS-FACTORIAL HepG2 Assay for human Heat Shock Transcription Factor 1 (HSE) (AID 2282953); conditions: HepG2 HSE cis-reporter, Attagene RNA transcription; actives raise or lower the signal
Sequence of Heat shock factor protein 1 (Homo sapiens) (Q00613 whole entry, looked up): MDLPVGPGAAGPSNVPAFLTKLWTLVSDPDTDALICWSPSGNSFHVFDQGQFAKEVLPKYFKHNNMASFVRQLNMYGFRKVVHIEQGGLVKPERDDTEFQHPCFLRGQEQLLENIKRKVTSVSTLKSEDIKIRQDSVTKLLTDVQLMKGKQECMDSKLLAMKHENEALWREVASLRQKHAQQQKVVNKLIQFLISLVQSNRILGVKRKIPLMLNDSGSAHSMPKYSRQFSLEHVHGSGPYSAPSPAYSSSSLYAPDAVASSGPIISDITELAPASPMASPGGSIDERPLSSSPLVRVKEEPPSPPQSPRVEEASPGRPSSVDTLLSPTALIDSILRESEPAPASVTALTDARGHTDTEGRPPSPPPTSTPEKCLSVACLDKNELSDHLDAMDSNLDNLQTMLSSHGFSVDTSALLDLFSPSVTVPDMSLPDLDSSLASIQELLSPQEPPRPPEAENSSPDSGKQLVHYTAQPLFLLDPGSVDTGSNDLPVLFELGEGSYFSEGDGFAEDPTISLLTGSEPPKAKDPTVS
Summary of the method: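 HepG2 cells transiently transfected with multiple reporter transcription units under cis-regulatory promoter control, measuring endogenous transcription factor activity. After 24 h chemical exposure, reporter mRNA quantified by RT-PCR, fluorescent labelling, HpaI digestion and capillary electrophoresis; bidirectional fit versus DMSO.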

[9] = ATG_RORE_CIS: Attagene CIS-FACTORIAL HepG2 Assay for human RAR-related Orphan Receptor Element (RORE) (AID 2282959); conditions: HepG2 Attagene cis-factorial RORE reporter, mRNA; actives raise or lower the signal
Summary of the method: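 Measured here: transcript induction of a cis-regulated reporter in HepG2 cells transiently transfected via FuGene 6. After 24 h, RNA was processed by RT-PCR and fluorescent capillary electrophoresis; DMSO defined baseline activity.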

[10] = ATG_Sox_CIS: Attagene CIS-FACTORIAL HepG2 Assay for human SRY-box transcription factor (SOX) (AID 2282960); conditions: HepG2 Attagene cis-factorial SOX reporter, mRNA; actives raise or lower the signal
Summary of the method: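 Using transiently transfected HepG2 cells, reporter transcription driven by cis elements was assessed 24 h after dosing. Signal was fluorescence of capillary-separated RT-PCR products, with DMSO defining baseline activity.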

[11] = ATG_TA_CIS: Attagene CIS-FACTORIAL HepG2 Assay for human TA Basal Promoter (AID 2282964); conditions: HepG2 Attagene CIS-factorial TA basal promoter reporter; actives raise or lower the signal
Summary of the method: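 HepG2 cells transiently transfected with multiplexed cis-promoter reporter units, dosed 24 h. Reporter mRNA measured by RT-PCR, 6-FAM labelling, HpaI digestion and capillary electrophoresis; bidirectional fit versus DMSO baseline, serving as background control.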

[12] = ATG_TGFb_CIS: Attagene CIS-FACTORIAL HepG2 Assay for human Transforming Growth Factor (TGF) (AID 2282967); conditions: HepG2 Attagene CIS TGFb reporter, mRNA transcription; actives raise or lower the signal
Summary of the method: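 HepG2 cells transiently transfected with cis-promoter-driven multiplexed reporter units; 24 h compound exposure. Reporter mRNA measured by RT-PCR, 6-FAM labeling, HpaI digestion and capillary electrophoresis; bidirectional fit versus DMSO baseline.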

[13] = ATG_VDRE_CIS: Attagene CIS-FACTORIAL HepG2 Assay for human Vitamin D Receptor Element (VDRE) (AID 2282968); conditions: HepG2 VDRE cis-reporter transcription, actives raise or lower the signal
Summary of the method: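 Reporter mRNA induction, quantified by capillary electrophoresis of fluorescently labelled RT-PCR products, was read 24 h after dosing HepG2 cells carrying transiently transfected cis-regulated reporter units; gain or loss relative to DMSO.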

[14] = ATG_M_06_TRANS: Attagene TRANS-FACTORIAL HepG2 Assay for M06 Transcription Factor (Internal Marker) (AID 2282983; active = hit-call score of the fitted dose curve at least 0.9, where 1 is the maximum;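 note: reporter transcript level by RT-PCR then capillary electrophoresis fluorescence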); conditions: HepG2 Attagene TRANS M06 internal marker reporter
Summary of the method: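 Cells: HepG2, transient multi-reporter transfection. Exposure: 24 h. Detection: RT-PCR, 6-FAM labelling, HpaI digestion (2 h, 37 °C), capillary electrophoresis. Baseline: DMSO.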

[15] = ATG_NFI_CIS: Attagene CIS-FACTORIAL HepG2 Assay for human Nuclear Factor I (NFI) (AID 2282989); conditions: HepG2 cis-regulatory reporter, NFI response element transcription; actives raise or lower the signal
Summary of the method: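 HepG2 cells transiently transfected with cis-element-driven multiplexed reporter transcription units, dosed for 24 h. Reporter mRNA quantified by RT-PCR, fluorescent labelling, HpaI digestion and capillary electrophoresis; bidirectional fit versus DMSO baseline.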

[16] = molecular target: Myc proto-oncogene protein (Homo sapiens) (UniProt P01106); experiment: ATG_Myc_CIS: Attagene CIS-FACTORIAL HepG2 Assay for human Myelocytomatosis (Myc) Proto-Oncogene Transcription Factor (AID 2282990); conditions: HepG2, Attagene cis-reporter transcription factor activity; actives raise or lower the signal
Sequence of Myc proto-oncogene protein (Homo sapiens) (P01106 whole entry, looked up): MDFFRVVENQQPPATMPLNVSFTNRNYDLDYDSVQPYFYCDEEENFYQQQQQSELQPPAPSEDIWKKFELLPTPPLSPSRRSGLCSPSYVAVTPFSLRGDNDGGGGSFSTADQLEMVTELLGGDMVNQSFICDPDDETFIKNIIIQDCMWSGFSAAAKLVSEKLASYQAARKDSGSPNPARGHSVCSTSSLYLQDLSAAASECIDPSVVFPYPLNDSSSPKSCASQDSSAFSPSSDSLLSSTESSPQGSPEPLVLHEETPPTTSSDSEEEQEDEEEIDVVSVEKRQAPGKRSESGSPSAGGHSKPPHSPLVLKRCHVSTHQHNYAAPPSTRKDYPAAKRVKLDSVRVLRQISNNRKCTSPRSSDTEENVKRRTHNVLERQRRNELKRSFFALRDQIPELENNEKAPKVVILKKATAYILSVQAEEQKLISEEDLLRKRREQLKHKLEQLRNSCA
Summary of the method: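 Cells of the HepG2 human liver line bear multiple cis-driven reporter transcription units. Reporter mRNA after 24 h exposure is reverse-transcribed, amplified, labelled and resolved by capillary electrophoresis, with gain- or loss-of-signal fitting relative to DMSO.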

[17] = ATG_NRF2_ARE_CIS: Attagene CIS-FACTORIAL HepG2 Assay for human Nuclear Factor Erythroid 2 Related Factor 2 (NFR2) response to Antioxidant Response Elements (ARE) (AID 2282992); conditions: HepG2 Attagene ARE/NRF2 reporter, transcription factor activity; actives raise or lower the signal;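 for AC50: reporter mRNA level measured by RT-PCR and capillary electrophoresis fluorescence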
Summary of the method: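 HepG2 cells transiently transfected with multiplexed cis-regulated reporter transcription units measure endogenous transcription factor activity. Reporter mRNA at 24 h is quantified by RT-PCR, fluorescent labelling and capillary electrophoresis, with bidirectional fitting relative to DMSO.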

[18] = molecular target: Cellular tumor antigen p53 (Homo sapiens) (UniProt P04637); experiment: ATG_p53_CIS: Attagene CIS-FACTORIAL HepG2 Assay for human p53 Transcription Factor (AID 2282994); conditions: HepG2 p53 cis-element reporter, Attagene mRNA; actives raise or lower the signal
Sequence of Cellular tumor antigen p53 (Homo sapiens) (P04637 whole entry, looked up): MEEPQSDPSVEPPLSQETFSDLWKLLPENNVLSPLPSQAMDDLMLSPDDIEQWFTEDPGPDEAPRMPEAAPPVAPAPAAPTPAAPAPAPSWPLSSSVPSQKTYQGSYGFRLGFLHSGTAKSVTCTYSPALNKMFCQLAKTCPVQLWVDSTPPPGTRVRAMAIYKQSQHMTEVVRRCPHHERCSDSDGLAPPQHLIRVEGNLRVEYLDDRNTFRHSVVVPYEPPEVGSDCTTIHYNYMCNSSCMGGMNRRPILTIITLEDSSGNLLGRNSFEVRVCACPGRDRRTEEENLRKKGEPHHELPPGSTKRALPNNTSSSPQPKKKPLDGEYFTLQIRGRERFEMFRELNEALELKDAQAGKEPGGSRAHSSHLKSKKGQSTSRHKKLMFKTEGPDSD
Summary of the method: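 HepG2 cells transiently transfected with multiplexed cis-regulated reporter transcription units read endogenous TF activity. After 24 h compound exposure, reporter mRNA was quantified by RT-PCR, fluorescent labelling, HpaI digestion and capillary electrophoresis; bidirectional fits versus DMSO baseline.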

[19] = molecular target: Nuclear receptor subfamily 1 group I member 2 (Homo sapiens) (UniProt O75469); experiment: ATG_PXR_TRANS: Attagene TRANS-FACTORIAL HepG2 Assay for human Pregnane X Receptor (PXR) (AID 2283008; active = hit-call score of the fitted dose curve at least 0.9, where 1 is the maximum)
Sequence of Nuclear receptor subfamily 1 group I member 2 (Homo sapiens) (O75469 whole entry, looked up, the tested form may be a part): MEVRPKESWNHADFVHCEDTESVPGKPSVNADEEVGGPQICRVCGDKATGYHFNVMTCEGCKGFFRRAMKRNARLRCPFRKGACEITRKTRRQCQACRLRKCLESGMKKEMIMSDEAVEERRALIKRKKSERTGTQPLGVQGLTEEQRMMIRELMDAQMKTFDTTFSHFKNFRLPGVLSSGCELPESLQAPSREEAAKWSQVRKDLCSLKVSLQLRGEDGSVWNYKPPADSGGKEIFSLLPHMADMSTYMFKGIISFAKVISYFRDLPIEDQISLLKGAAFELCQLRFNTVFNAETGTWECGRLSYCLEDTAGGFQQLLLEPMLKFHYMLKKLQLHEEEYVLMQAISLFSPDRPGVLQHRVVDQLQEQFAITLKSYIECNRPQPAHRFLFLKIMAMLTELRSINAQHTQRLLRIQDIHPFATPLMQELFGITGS
Summary of the method: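 HepG2 cells transiently transfected with multiple reporter units, here a PXR-GAL4 chimera driving a GAL4-UAS reporter; 24 h compound exposure. Reporter mRNA measured by RT-PCR, FAM labelling and capillary electrophoresis; gain of signal fitted against DMSO baseline.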

[20] = molecular target: Transcription factor E2F1 (Homo sapiens) (UniProt Q01094); experiment: ATG_E2F_CIS: Attagene CIS-FACTORIAL HepG2 Assay for human E2F Transcription Factor 1 (AID 2282935); conditions: HepG2 Attagene cis-reporter, E2F reporter RNA transcripts; actives raise or lower the signal
Sequence of Transcription factor E2F1 (Homo sapiens) (Q01094 whole entry, looked up): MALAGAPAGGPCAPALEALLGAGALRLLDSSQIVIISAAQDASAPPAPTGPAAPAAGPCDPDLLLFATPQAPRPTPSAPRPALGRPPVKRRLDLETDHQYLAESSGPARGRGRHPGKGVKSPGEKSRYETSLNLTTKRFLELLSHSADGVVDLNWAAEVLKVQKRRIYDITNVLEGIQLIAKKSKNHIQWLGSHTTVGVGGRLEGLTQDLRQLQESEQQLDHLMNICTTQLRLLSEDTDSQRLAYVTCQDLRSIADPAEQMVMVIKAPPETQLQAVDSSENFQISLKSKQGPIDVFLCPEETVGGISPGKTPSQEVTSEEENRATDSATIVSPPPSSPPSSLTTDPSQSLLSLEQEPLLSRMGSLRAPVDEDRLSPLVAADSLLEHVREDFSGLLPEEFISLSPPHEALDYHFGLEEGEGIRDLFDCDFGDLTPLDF
Summary of the method: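 Cis-element reporter mRNA induction in transiently transfected HepG2, 24 h exposure. Activity fitted in both directions relative to DMSO negative control.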

Measured: AC50

CCCCCCCCCCCCCC
not listed: [20]
inactive: all other assays above

CN(C)N=Nc1ccccc1
active: [17] 177 µM
not listed: [3] | [5] | [10] | [11] | [14] | [20]
inactive: all other assays above

CCCC(=O)OC
not listed: [1] | [5]
inactive: all other assays above

O=C(C1CCCCC1)N1CC(=O)N2CCc3ccccc3C2C1 (configuration not stated)
active: [13] 13.7 µM | [19] 8.4 µM
not listed: [2] | [4] | [6] | [7] | [10]
inactive: all other assays above

CCCCCCC(O)CCCCCCCCCCC(=O)OC (configuration not stated)
active: [9] 21.8 µM | [12] 100 µM
not listed: [1] | [3] | [8]
inactive: all other assays above

c1cc[c]([Bi]([c]2ccccc2)[c]2ccccc2)cc1
active: [2] 5.72 µM | [12] 40.4 µM | [17] 48.9 µM | [19] 2.73 µM
not listed: [18] | [20]
inactive: all other assays above

NC(=O)c1ccc(N)cc1
not listed: [1] | [10] | [19] | [20]
inactive: all other assays above

O=C(O)c1cc(Cl)cc(Cl)c1O
not listed: [3] | [20]
inactive: all other assays above

CC1=NN(c2cc(Cl)c(S(=O)(=O)O)cc2Cl)C(=O)C1N=Nc1ccc(S(=O)(=O)O)cc1 (configuration not stated)
not listed: [5] | [20]
inactive: all other assays above

F[B-](F)(F)F
not listed: [3] | [14] | [18]
inactive: all other assays above

CN(C)CCCN1c2ccccc2CCc2ccc(Cl)cc21
active: [13] 10.4 µM | [17] 17.7 µM | [18] 4.07 µM
not listed: [3] | [6] | [10] | [20]
inactive: all other assays above

C1=CCC=C1
not listed: [1] | [3] | [8] | [18] | [19] | [20]
inactive: all other assays above

CCOC(=O)c1ccccc1
active: [2] 128 µM | [5] 167 µM
not listed: [1] | [10] | [14]
inactive: all other assays above

From PubChem BioAssay (EPA / NIEHS)
